From PubChem BioAssay AID1159580 (chemical genetic matrix, 2015)
Values joined by “and” are separate entries in the source; they are usually repeats but may differ in a detail not shown here. Equal entries are not always repeated. In all, about 5,500 compounds went through this assay and about 2,000 (36%) were called active. About 18% were inconclusive and are not listed. Cut-off read from the data, not from the text of the source: active = normalized growth mostly below about 0.91 (no sharp cut-off); inconclusive = no clear call, values can overlap the other calls; inactive = mostly above about 0.92. Some of the results follow.

Assay: chemical genetic growth profiling, strain panel (AID 1159580);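 note: tested at 20 µM; growth read once vehicle control cultures reached saturation at 30 °C; 1 = growth at the plate median or of vehicle wells; lower values mean less growth of the strain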
Conditions: S. cerevisiae deletion strains, growth OD

Measured: normalized growth

CC(=O)Oc1ccc2c(c1)CCC1C2CC[C@]2(C)C(=O)CCC12 (some centres undefined)
active: locus YDR137W, strain rgp1, stronger effect = lower value 0.808
inactive: locus YAL013W, strain DEP1, stronger effect = lower value 0.985 | locus YAL021C, strain ccr4, stronger effect = lower value 0.995 | locus YAL026C, strain drs2, stronger effect = lower value 0.992 | locus YAL030W, strain snc1, stronger effect = lower value 0.972 | locus YBL061C, strain skt5, stronger effect = lower value 0.987 | locus YBR009C, strain hhf1, stronger effect = lower value 0.986 | locus YBR021W, strain FUR4, stronger effect = lower value 0.961 | locus YBR023C, strain chs3, stronger effect = lower value 0.985 | locus YBR171W, strain sec66, stronger effect = lower value 0.963 | locus YBR229C, strain ROT2, stronger effect = lower value 1 | locus YBR231C, strain swc5, stronger effect = lower value 0.984 | locus YBR279W, strain paf1, stronger effect = lower value 0.98 | locus YCL011C, strain gbp2, stronger effect = lower value 0.994 | locus YCL016C, strain dcc1, stronger effect = lower value 0.997 | locus YCL029C, strain bik1, stronger effect = lower value 1.03 | locus YCL061C, strain MRC1, stronger effect = lower value 0.985 | locus YCL069W, strain vba3, stronger effect = lower value 0.986 | locus YCR088W, strain abp1, stronger effect = lower value 0.979 | locus YDL005C, strain med2, stronger effect = lower value 0.959 | locus YDL035C, strain GPR1, stronger effect = lower value 0.957 | locus YDL040C, strain nat1, stronger effect = lower value 0.989 | locus YDL074C, strain BRE1, stronger effect = lower value 0.911 | locus YDL101C, strain DUN1, stronger effect = lower value 1 | locus YDL134C, strain PPH21, stronger effect = lower value 0.977 | locus YDL185W, strain tfp1, stronger effect = lower value 1 | locus YDL192W, strain arf1, stronger effect = lower value 1.01 | locus YDR001C, strain nth1, stronger effect = lower value 0.985 | locus YDR069C, strain doa4, stronger effect = lower value 0.969 | locus YDR101C, strain arx1, stronger effect = lower value 1.02 | locus YDR150W, strain NUM1, stronger effect = lower value 0.994 | locus YDR159W, strain sac3, stronger effect = lower value 0.979 | locus YDR162C, strain NBP2, stronger effect = lower value 0.998 | locus YDR195W, strain ref2 0.942 | locus YDR297W, strain sur2, stronger effect = lower value 0.99 | locus YDR318W, strain mcm21, stronger effect = lower value 1.01 | locus YDR334W, strain swr1, stronger effect = lower value 0.984 | locus YDR335W, strain msn5, stronger effect = lower value 0.992 | locus YDR388W, stronger effect = lower value 1.02 | locus YDR392W, strain spt3, stronger effect = lower value 1.03 | locus YDR502C, strain sam2, stronger effect = lower value 1.01 | locus YEL003W, strain gim4, stronger effect = lower value 0.988 | locus YEL037C, strain rad23, stronger effect = lower value 0.989 | locus YEL061C, strain CIN8 (second series), stronger effect = lower value 0.977 | locus YEL061C, strain CIN8, stronger effect = lower value 0.998 | locus YER015W, strain faa2, stronger effect = lower value 0.964 | locus YER016W, strain bim1, stronger effect = lower value 0.991 | locus YER110C, stronger effect = lower value 1.01 | locus YER111C, strain swi4, stronger effect = lower value 0.96 | locus YER155C, strain BEM2 (second series), stronger effect = lower value 0.923 | locus YER155C, strain BEM2, stronger effect = lower value 1.02 | locus YER167W, strain BCK2, stronger effect = lower value 1.02 | locus YFR010W, strain ubp6, stronger effect = lower value 0.985 | locus YGL078C, strain dbp3, stronger effect = lower value 1.02 | locus YGL086W, strain mad1, stronger effect = lower value 1 | locus YGL167C, strain pmr1, stronger effect = lower value 0.98 | locus YGL173C, strain kem1, stronger effect = lower value 0.981 | locus YGL227W, strain vid30, stronger effect = lower value 0.987 | locus YGL240W, strain doc1, stronger effect = lower value 0.95 | locus YGL248W, strain PDE1, stronger effect = lower value 0.949 | locus YGL253W, strain hxk2, stronger effect = lower value 0.995 | locus YGR135W, strain pre9, stronger effect = lower value 1.01 | locus YGR229C, strain SMI1, stronger effect = lower value 1.03 | locus YGR252W, strain gcn5, stronger effect = lower value 0.887 | locus YHR013C, strain ard1, stronger effect = lower value 1 | locus YHR027C, strain rpn1, stronger effect = lower value 0.969 | locus YHR030C, strain SLT2, stronger effect = lower value 1.01 and 0.944 | locus YHR079C, strain IRE1 (second series), stronger effect = lower value 1.02 | locus YHR079C, strain IRE1, stronger effect = lower value 0.933 | locus YHR094C, strain hxt1, stronger effect = lower value 1.02 | locus YHR129C, strain ARP1, stronger effect = lower value 1.01 | locus YHR142W, strain chs7, stronger effect = lower value 0.978 | locus YHR200W, strain rpn10, stronger effect = lower value 1.02 | locus YIL066C, strain RNR3, stronger effect = lower value 0.944 | locus YIL073C, strain SPO22, stronger effect = lower value 0.921 | locus YIL125W, strain kgd1, stronger effect = lower value 1.01 | locus YIR030C, strain dcg1, stronger effect = lower value 1.02 | locus YJL092W, strain hpr5, stronger effect = lower value 0.981 | locus YJL095W, strain BCK1 (second series), stronger effect = lower value 0.985 | locus YJL095W, strain BCK1, stronger effect = lower value 0.92 and 0.928 | locus YJL115W, strain asf1, stronger effect = lower value 0.978 | locus YJL129C, strain trk1, stronger effect = lower value 0.984 | locus YJL134W, strain LCB3, stronger effect = lower value 1.01 | locus YJL154C, strain vps35, stronger effect = lower value 0.979 | locus YJL164C, strain tpk1, stronger effect = lower value 0.996 | locus YJL166W, strain qcr8, stronger effect = lower value 0.96 | locus YJL168C, strain set2, stronger effect = lower value 1.01 | locus YJL187C, strain SWE1 (second series), stronger effect = lower value 0.969 | locus YJL187C, strain SWE1, stronger effect = lower value 0.981
